# Assay results: the supplement of paper PMC8728848
# The full list was thinned out, with the strongest signals kept by preference.
# Tests used:
# Assay in all cases: glycan array binding signal (z-score within array); higher = stronger binding
# Settings in all cases: glycan notation: IUPAC condensed, linker removed
# [1] = biological target: Fuc(a1-2)Gal(b1-3)GalNAc(a1-3)[Fuc(a1-2)]Gal(b1-4)Glc
# Summary of the method: (§1)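 Negative Z-scores can be read as non-binding. The Z-score is calculated within each array and then averaged across arrays of one protein sequence at different concentrations or buffers and across linkers. Arrays, 3228 in all, were curated from the Consortium for Functional Glycomics database and kept only where the protein sequence was available.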
# [2] = biological target: Fuc(a1-2)Gal(b1-3)[Fuc(a1-4)]GlcNAc(b1-2)Man(a1-3)[Fuc(a1-2)Gal(b1-3)[Fuc(a1-4)]GlcNAc(b1-2)Man(a1-3)]Man(b1-4)GlcNAc(b1-4)GlcNAc
# Summary of the method: as §1
# [3] = biological target: Fuc(a1-2)Gal(b1-4)Fuc(a1-3)]GlcNAc(b1-2)Man(a1-3)[Fuc(a1-2)Gal(b1-4)[Fuc(a1-3)]GlcNAc(b1-2)Man(a1-6)]Man(b1-4)GlcNAc(b1-4)GlcNAc
# Summary of the method: as §1
# [4] = biological target: Fuc(a1-2)Gal(b1-4)GlcNAc(b1-3)Gal(b1-4)GlcNAc
# Summary of the method: as §1
# [5] = biological target: Fuc(a1-2)Gal(b1-4)GlcNAc(b1-3)Gal(b1-4)GlcNAc(b1-3)Gal(b1-4)GlcNAc
# Summary of the method: as §1
# [6] = biological target: Fuc(a1-2)Gal(b1-4)GlcNAc(b1-3)[Fuc(a1-3)[Gal(b1-4)]GlcNAc(b1-6)]Gal(b1-4)Glc
# Summary of the method: as §1
# [7] = biological target: Fuc(a1-2)[Gal(a1-4)]Gal(b1-4)GlcNAc
# Summary of the method: as §1
# [8] = biological target: Fuc(a1-2)[GalNAc(a1-3)]Gal(b1-3)GalNAc(a1-3)[Fuc(a1-2)]Gal(b1-4)GlcNAc
# Summary of the method: as §1
# [9] = biological target: Fuc(a1-2)[GalNAc(a1-3)]Gal(b1-3)GlcNAc(b1-6)GalNAc
# Summary of the method: as §1
# [10] = biological target: Fuc(a1-3)[Gal(b1-4)]GlcNAc(b1-3)Gal(b1-3)[Fuc(a1-4)]GlcNAc
# Summary of the method: as §1
# [11] = biological target: Gal(a1-4)Gal(b1-3)GlcNAc(b1-2)Man(a1-3)[Gal(a1-4)Gal(b1-3)GlcNAc(b1-2)Man(a1-6)]Man(b1-4)GlcNAc(b1-4)GlcNAc
# Summary of the method: as §1
# Gal(b1-3)GalNAc(b1-3)Gal = biological target: Gal(b1-3)GalNAc(b1-3)Gal
# Summary of the method: as §1
# [12] = biological target: Gal(b1-3)GlcNAc(b1-3)Gal(b1-4)Glc
# Summary of the method: as §1
# [13] = biological target: Gal(b1-3)[Fuc(a1-4)]GlcNAc(b1-3)Gal(b1-3)[Fuc(a1-4)]GlcNAc
# Summary of the method: as §1
# [14] = biological target: Gal(b1-4)GalNAc(a1-3)[Fuc(a1-2)]Gal(b1-4)GlcNAc
# Summary of the method: as §1
# [15] = biological target: Gal(b1-4)GlcNAc(b1-2)[Gal(b1-4)GlcNAc(b1-4)]Man(a1-3)[Gal(b1-4)GlcNAc(b1-2)Man(a1-6)]Man(b1-4)GlcNAc(b1-4)GlcNAc
# Summary of the method: as §1
# [16] = biological target: Gal(b1-4)GlcNAc(b1-3)Gal(b1-3)GalNAc
# Summary of the method: as §1
# [17] = biological target: Gal(b1-4)GlcNAc(b1-3)Gal(b1-4)GlcNAc(b1-2)[Gal(b1-4)GlcNAc(b1-3)Gal(b1-4)GlcNAc(b1-6)]Man(a1-6)[Gal(b1-4)GlcNAc(b1-3)Gal(b1-4)GlcNAc(b1-2)Man(a1-3)]Man(b1-4)GlcNAc(b1-4)[Fuc(a1-6)]GlcNAc
# Summary of the method: as §1
# [18] = biological target: Gal(b1-4)GlcNAc(b1-3)Gal(b1-4)GlcNAc(b1-3)Gal(b1-4)GlcNAc(b1-2)Man(a1-3)[Gal(b1-4)GlcNAc(b1-3)Gal(b1-4)GlcNAc(b1-3)Gal(b1-4)GlcNAc(b1-2)Man(a1-6)]Man(b1-4)GlcNAc(b1-4)GlcNAc
# Summary of the method: as §1
# [19] = biological target: Gal(b1-4)GlcNAc(b1-3)Gal(b1-4)GlcNAc(b1-3)Gal(b1-4)GlcNAc(b1-2)[Gal(b1-4)GlcNAc(b1-3)Gal(b1-4)GlcNAc(b1-3)Gal(b1-4)GlcNAc(b1-6)]Man(a1-6)[Gal(b1-4)GlcNAc(b1-3)Gal(b1-4)GlcNAc(b1-3)Gal(b1-4)GlcNAc(b1-2)Man(a1-3)]Man(b1-4)GlcNAc(b1-4)[Fuc(a1-6)]GlcNAc
# Summary of the method: as §1
# [20] = biological target: Gal(b1-4)GlcNAc(b1-3)Gal(b1-4)GlcNAc(b1-6)[Gal(b1-3)]GalNAc
# Summary of the method: as §1
# [21] = biological target: Gal(b1-4)GlcNAc(b1-3)[GlcNAc(b1-6)]Gal(b1-4)GlcNAc
# Summary of the method: as §1
# Gal3S(b1-4)Glc6S = biological target: Gal3S(b1-4)Glc6S
# Summary of the method: as §1
# [22] = biological target: Gal3S(b1-4)[Fuc(a1-3)]Glc6S
# Summary of the method: as §1
# Gal3S4S(b1-4)GlcNAc = biological target: Gal3S4S(b1-4)GlcNAc
# Summary of the method: as §1
# GalNAc(a1-3)Gal = biological target: GalNAc(a1-3)Gal
# Summary of the method: as §1
binder,measurement,setting,value
Epa11 (Candida glabrata) (protein) MGSSHHHHHHSSGLVPRGSHMASSNAPNYPVGCSPSVGTQLTPGLSLEVYAYPMDGNNGYCWNATYKDPEFPRSGYLKNKLLGKADGVVGPLNFLAKNKDCSPKVDTLPAGFNFPQPITVTNFTMVLFGYLAPKQSGKYTFKLLADDLLLLNLGATNAFDCCNREATKNNLGEFLAYNLWPNQDKNVTVYLEKGVYYPLRLFFNNRDGGSQLDFSYYFNDSPAPLTDFSGMFFSVPDGAECPARI,glycan array binding signal (z-score),[1],-0.518
same,glycan array binding signal (z-score),[2],-0.183
same,glycan array binding signal (z-score),[3],2.88
same,glycan array binding signal (z-score),[4],-0.92
same,glycan array binding signal (z-score),[5],-0.015
same,glycan array binding signal (z-score),[6],0.437
same,glycan array binding signal (z-score),[7],0.294
same,glycan array binding signal (z-score),[8],-0.24
same,glycan array binding signal (z-score),[9],-0.276
same,glycan array binding signal (z-score),[10],-0.232
same,glycan array binding signal (z-score),[11],1.7
same,glycan array binding signal (z-score),Gal(b1-3)GalNAc(b1-3)Gal,-0.185
same,glycan array binding signal (z-score),[12],-0.214
same,glycan array binding signal (z-score),[13],2.35
same,glycan array binding signal (z-score),[14],-0.453
same,glycan array binding signal (z-score),[15],-0.412
same,glycan array binding signal (z-score),[16],-0.415
same,glycan array binding signal (z-score),[17],1.98
same,glycan array binding signal (z-score),[18],2.67
same,glycan array binding signal (z-score),[19],1.94
same,glycan array binding signal (z-score),[20],1.77
same,glycan array binding signal (z-score),[21],-0.836
same,glycan array binding signal (z-score),Gal3S(b1-4)Glc6S,0.304
same,glycan array binding signal (z-score),[22],1.71
same,glycan array binding signal (z-score),Gal3S4S(b1-4)GlcNAc,-0.9
same,glycan array binding signal (z-score),GalNAc(a1-3)Gal,-0.428
